# Test results as given in PubChem BioAssay (NCATS).
# Where “and” joins values, the source holds several entries; their conditions need not be identical. Equal entries are not always repeated. Inconclusive results are not listed. Calls of active or inactive are those of the source. Unless noted, calls follow the shape of the dose curve; as a rule, active = well fitted curve in the direction sought with a large enough effect; inconclusive = small, poorly fitted or top-dose-only effect, or another doubt; inactive = no such curve, though single readings can be large; an effect the other way counts as inactive or inconclusive.
# Assays:
# [1] = biological target: Cytochrome P450 3A4 (Homo sapiens) (UniProt P08684); assay: qHTS Assay for Inhibitors and Substrates of Cytochrome P450 3A4 (AID 884); also: nearly all actives have a fitted effect of over 50% in size; also: potency is read from the fitted curve at half-maximal effect; as to activity change, negative = inhibition: % is scaled to controls: 0 for no effect and ±100 for the full control effect
# Sequence of Cytochrome P450 3A4 (Homo sapiens) (P08684 whole entry, looked up): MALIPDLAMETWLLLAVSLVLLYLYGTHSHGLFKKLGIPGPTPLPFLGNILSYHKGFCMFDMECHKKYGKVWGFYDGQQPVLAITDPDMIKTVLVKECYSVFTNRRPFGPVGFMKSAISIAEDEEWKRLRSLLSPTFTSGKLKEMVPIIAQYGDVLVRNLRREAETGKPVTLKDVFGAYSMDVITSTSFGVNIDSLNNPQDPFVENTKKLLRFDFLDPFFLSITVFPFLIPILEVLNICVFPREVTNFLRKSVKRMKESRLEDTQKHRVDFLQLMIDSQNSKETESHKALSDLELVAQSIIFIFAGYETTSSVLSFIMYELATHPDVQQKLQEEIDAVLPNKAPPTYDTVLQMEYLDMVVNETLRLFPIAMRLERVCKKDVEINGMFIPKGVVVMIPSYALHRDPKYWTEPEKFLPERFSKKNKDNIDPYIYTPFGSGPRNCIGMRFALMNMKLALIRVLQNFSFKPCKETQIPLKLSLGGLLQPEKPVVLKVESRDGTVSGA
# Procedure, shortened: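 Luminescent readout of luciferin produced by CYP3A4 (20 nM) dealkylation of Luciferin-PPXE, 25 uM (its KM). NADPH-driven reaction ran 60 min at RT after 10 min compound preincubation; data scaled to 57 uM ketoconazole as 100% inhibition.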
# [2] = Confirmation and Secondary Assay for Modulators of Hemoglobin Beta Chain Splicing at IVS2 654 locus (AID 910);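 also: HeLa cells stably carrying EGFP split by mutant beta-globin IVS2-654 intron; per-well total GFP intensity by laser scanning cytometry after 2-day treatment; % of control where 0% means no effect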
# Procedure, shortened: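 Readout: per-well total peak green fluorescence (488 nm ex, 500–520 nm em) from objects 5–250 µm, reflecting correct splicing of an EGFP-654 reporter. Compounds were applied for 2 days at 37 °C to overnight-plated HeLa EGFP-654 cells; controls were DMSO and 500 nM IVS2-654 PNA.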
# [3] = Confirmation and Secondary Assay for Modulators of Hemoglobin Beta Chain Splicing at IVS2 705 locus (AID 930);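 also: HeLa cells stably expressing the EGFP-705 splicing reporter; % of control where 0% means no effect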
# Procedure, shortened: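 HeLa cells stably carrying EGFP interrupted by mutant beta-globin IVS2-705 intron (CMV-driven) were seeded at 500 cells/well, treated next day with compound for 2 days at 37C; corrected splicing restores EGFP, read as total peak GFP intensity per well.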
# [4] = qHTS Assay for Lipid Storage Modulators (AID 1519; calls by dose curve; as to activity change, negative = inhibition: % is scaled to controls: 0 for no effect and ±100 for the full control effect); settings: Drosophila S3 cells, BODIPY lipid droplet/cell ratio, laser cytometry, cells loaded with oleic acid; for activity change, negative = inhibition: at 57.5 µM (top of the series)
# Procedure, shortened: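 Cells seeded at 5,000 per well were treated with compounds over a concentration series and loaded with oleic acid (400 uM, as added). Lipid droplet fluorescence (488 nm excitation, 500-530 nm channel) was read by laser-scanning cytometry and normalized to 20 uM Triacsin C.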
# [5] = biological target: Ubiquitin carboxyl-terminal hydrolase 1 (Homo sapiens) (UniProt O94782); assay: Inhibitors of USP1/UAF1: Pilot qHTS (AID 504865);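 also: rhodamine fluorescence freed from ubiquitin-rhodamine substrate followed over time; top concentration of the series differs between compounds; % is scaled to controls: 0 for no effect and ±100 for the full control effect; nearly all actives have a fitted effect of over 35% in size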
# Sequence of Ubiquitin carboxyl-terminal hydrolase 1 (Homo sapiens) (O94782 whole entry, looked up): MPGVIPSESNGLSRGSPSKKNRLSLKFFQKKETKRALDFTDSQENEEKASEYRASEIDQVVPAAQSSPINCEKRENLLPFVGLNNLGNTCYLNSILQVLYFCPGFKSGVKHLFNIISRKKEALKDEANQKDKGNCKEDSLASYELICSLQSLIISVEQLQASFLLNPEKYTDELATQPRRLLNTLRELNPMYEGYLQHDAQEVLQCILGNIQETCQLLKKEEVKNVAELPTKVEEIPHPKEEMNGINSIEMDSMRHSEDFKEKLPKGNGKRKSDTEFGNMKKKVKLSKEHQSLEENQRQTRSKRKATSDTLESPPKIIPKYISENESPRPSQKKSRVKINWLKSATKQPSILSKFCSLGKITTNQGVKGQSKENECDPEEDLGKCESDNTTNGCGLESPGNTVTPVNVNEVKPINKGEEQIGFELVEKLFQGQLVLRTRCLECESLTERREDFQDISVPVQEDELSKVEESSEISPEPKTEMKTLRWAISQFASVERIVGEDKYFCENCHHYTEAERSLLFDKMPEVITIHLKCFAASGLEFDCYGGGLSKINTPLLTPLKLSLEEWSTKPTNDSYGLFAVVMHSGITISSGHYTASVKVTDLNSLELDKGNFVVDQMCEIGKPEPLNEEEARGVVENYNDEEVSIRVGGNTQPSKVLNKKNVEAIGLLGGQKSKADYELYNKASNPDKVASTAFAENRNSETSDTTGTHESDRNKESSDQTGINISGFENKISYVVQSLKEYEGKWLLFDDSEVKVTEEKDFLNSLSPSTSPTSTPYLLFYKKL
# Procedure, shortened: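 Kinetic fluorescence assay: 1nM USP1/UAF1, 15 min compound preincubation, then 150nM Ub-Rho; 480/540 nm.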
# [6] = biological target: Peroxisome proliferator-activated receptor alpha (Homo sapiens) (UniProt Q07869); assay: qHTS assay for small molecule agonists of the peroxisome proliferator-activated receptor alpha (PPARalpha) signaling pathway (AID 651778); settings: PathHunter PPARalpha complementation, chemiluminescence, 6 h; stronger effect = higher value; also: % of control where 0% means no effect
# Sequence of Peroxisome proliferator-activated receptor alpha (Homo sapiens) (Q07869 whole entry, looked up): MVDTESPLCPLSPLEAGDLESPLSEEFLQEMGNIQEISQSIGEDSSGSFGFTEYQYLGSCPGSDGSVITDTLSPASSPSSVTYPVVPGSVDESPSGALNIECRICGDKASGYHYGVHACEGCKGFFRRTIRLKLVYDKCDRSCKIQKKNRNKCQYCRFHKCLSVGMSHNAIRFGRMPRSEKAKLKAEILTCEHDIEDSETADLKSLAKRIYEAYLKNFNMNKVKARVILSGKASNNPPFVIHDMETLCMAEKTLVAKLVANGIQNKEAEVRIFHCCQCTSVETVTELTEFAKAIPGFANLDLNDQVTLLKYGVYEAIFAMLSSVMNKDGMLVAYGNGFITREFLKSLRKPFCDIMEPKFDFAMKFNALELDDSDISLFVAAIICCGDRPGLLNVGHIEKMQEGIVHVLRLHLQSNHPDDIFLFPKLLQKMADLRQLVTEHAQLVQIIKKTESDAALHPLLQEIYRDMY
# Procedure, shortened: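 Chemiluminescence from complemented enzyme reported PPARalpha activation in cells after 6 hr of compound treatment at 37 C. The detection reagent was incubated for 60 min at room temperature, and compounds were scored as agonists.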
# [7] = qHTS assay for cell viability of HEK293 cells (AID 743288); settings: ATP luminescence (CellTiter-Glo), 18 h; max response: stronger effect = lower value; also: % is scaled to controls: 0 for no effect and ±100 for the full control effect; nearly all actives have a fitted effect of over 50% in size
# Procedure, shortened: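 Quantitative high-throughput screen: compounds were pinned onto parental HEK293 cells (2,000 per well) after a minimum 5 h settling at 37 C, incubated 18 h at 37 C, and intracellular ATP measured by luciferase luminescence.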
# [8] = biological target: Cytochrome P450 3A4 (Homo sapiens) (UniProt P08684); assay: qHTS Assay for Activators of Cytochrome P450 3A4 (AID 885); also: nearly all actives have a fitted effect of over 65% in size
# Procedure, shortened: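 Using 20nM recombinant human CYP3A4 in potassium phosphate (200mM), substrate Luciferin-PPXE at 25uM, luminescent luciferin detection followed a 60-min RT NADPH reaction; data scaled to 57 uM ketoconazole.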
# [9] = measured here: cell count channel max response
# [10] = measured here: lipid channel max response
Structure (SMILES),Potency [1],Potency [2],Potency [3],"activity change, negative = inhibition [4]","max response [4, 9]","max response [4, 10]",Potency [5],max response [6],max response [7],Potency [8]
CCc1cccc(C)c1N(C(=O)CCl)C(C)COC (configuration not stated),inactive,inactive,inactive,1.46% (inactive),1.84%,4.99%,inactive,-0.424% (inactive),-14.8% (inactive),
C/C=C(/C)C(=O)OC1CC[C@]2(C)C3CCC4[C@]5(O)CC(O)[C@]6(O)C(CN7CC(C)CCC7[C@]6(C)O)[C@]5(O)C[C@@]42O[C@]13O (some centres not stated),inactive,inactive,inactive,5.46% (inactive),6.5%,12.3%,inactive,,,
COc1nc(NC(C)C)nc(NC(C)C)n1,inactive,inactive,inactive,2.18% (inactive),-5.5%,-2.96%,inactive,-3.74% (inactive),-7.69% (inactive),
N#Cc1c(Cl)cccc1Cl,inactive,inactive,,7.12% (inactive),9.19%,14.3%,inactive,0.511% (inactive),0.0704% (inactive),
CC1=C2CCC3C4CCC(=O)[C@@]4(C)CCC3[C@]2(C)CCC1=O (some centres not stated),5.01 µM (active),inactive,inactive,7.19% (inactive),5.35%,8.56%,inactive,,,inactive
COc1cc(C2c3cc4c(cc3C(O)C3COC(=O)C23)OCO4)cc(OC)c1O (configuration not stated),6.31 µM (active),inactive,inactive,7.14% (inactive),-1.69%,6.73%,inactive,,,inactive
CC(=O)C1CC[C@H]2C3CC[C@@H]4CC(O)CC[C@@]4(C)C3CC[C@]12C (some centres not stated),inactive,inactive,inactive,12.3% (inactive),9.69%,25.9%,inactive,,,
CCC1CN2CCC1CC2C(O)c1ccnc2ccc(OC)cc12 (configuration not stated),inactive,inactive,inactive,6.54% (inactive),2.56%,12.3%,inactive,,,
FC(F)(F)c1cccc(N2CCNCC2)c1,inactive,inactive,,4.68% (inactive),-7.45%,-3.82%,inactive,,,
CC1(C)C(O)CC(O)[C@]2(C)C1CC(=O)[C@]1(C)C2CC[C@@]2(C)C(c3ccoc3)OC(=O)C3OC321 (some centres not stated),6.31 µM (active),inactive,inactive,-5.65% (inactive),17%,11.8%,inactive,,,inactive
O=C(O)c1nn(Cc2ccc(Cl)c(Cl)c2)c2ccccc12,inactive,inactive,,4.27% (inactive),10.4%,16.9%,inactive,,,
CN1C2CC(OC(=O)C(CO)c3ccccc3)CC1C(O)C2 (configuration not stated),inactive,inactive,,5.64% (inactive),7.52%,14.4%,inactive,,,
CC(N)[C@H](O)c1ccccc1 (some centres not stated),inactive,inactive,inactive,2.72% (inactive),12.8%,19.5%,inactive,,,
CC(C)(C#N)O[C@H]1OC(CO)C(O)C(O)C1O (some centres not stated),inactive,inactive,inactive,4.98% (inactive),13.6%,22.9%,inactive,,,
CC(C)(C)C(=O)C(Oc1ccc(Cl)cc1)n1cncn1 (configuration not stated),,inactive,inactive,7.2% (inactive),5.9%,16.7%,inactive,1.14% (inactive) and -0.0791% (inactive),-10.8% (inactive) and -21.2% (inactive),inactive
CNc1ccccc1C(=O)O,inactive,inactive,inactive,-0.857% (inactive),25%,25.4%,inactive,,,
COP(N)(=O)SC (configuration not stated),inactive,inactive,inactive,4.67% (inactive),0.934%,6.43%,inactive,-4.83% (inactive) and -1.06% (inactive),-4.36% (inactive) and -1.51% (inactive),
CC(N)C(O)c1ccc(O)c(O)c1 (configuration not stated),inactive,inactive,,9.23% (inactive) and 2.97% (inactive),10.7% and 5.9%,23.4% and 5.16%,inactive,,,
COC1=CC23CCCN2CCc2cc4c(cc2C3C1O)OCO4 (configuration not stated),31.6 µM (active),,,15.3% (inactive),26.5%,52.2%,inactive,,,inactive
O=C(O)COc1cc(Cl)c(Cl)cc1Cl,inactive,inactive,inactive,1.28% (inactive),13.2%,18.6%,inactive,-1.8% (inactive),-0.339% (inactive),
CCN1C[C@@]2(OC(=O)c3ccccc3NC(C)=O)CCC(OC)[C@@]34C5CC6C(OC)C[C@@](O)(C(CC23)[C@@H]14)C5(O)C6OC (some centres not stated),inactive,inactive,,4.73% (inactive),10.9%,17%,inactive,,,
CNC1[C@@H](O)C(OC2C(N)C[C@H](N)[C@@H](O[C@@H]3OC(C(C)O)C(O)C(O)C3N)C2O)OC[C@]1(C)O (some centres not stated),20 µM (active),,inactive,8.52% (inactive),15%,24.5%,inactive,,,inactive
